The values below come from PubChem BioAssay.

The source made the active and inactive calls. Unless noted, no rule for the calls is given here.

The nature of experiment [1]: resazurin metabolic signal in HepG2 cells – cell-based, resazurin fluorescence, 24 h, PK04 Diversity Set, profiling panel (AID 1172). As to conditions: HepG2 viability, higher = more signal. A general note: The colour change of resazurin is a common sign of viable cells or microbes.
Experiment [2] in a line: budding yeast growth changes without added modifier – OD600, strain BY4716, 24 h, basal condition, primary screen (AID 1173). The conditions noted are these: S. cerevisiae BY4716 growth, OD600, 24 h; higher = more signal, called active from +8 up or from −8 down.
Experiment [3] in a line: viability profiling in MM1S myeloma cells – cell-based, resazurin fluorescence, basal, 24 h, PK04 Diversity Set, profiling panel (AID 1174). As to conditions: higher = more signal, called active from +8 up or from −8 down.
Experiment [4] addresses Dihydroorotate dehydrogenase (quinone), mitochondrial (Plasmodium falciparum (isolate 3D7)) (UniProt Q08210). Briefly: inhibition of P. falciparum DHODH – biochemical, C-terminal His tag, absorbance 600 nm, primary screen (AID 1175).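 Also: recombinant parasite enzyme with a five histidine tag at its C terminus.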 The conditions noted are these: PfDHODH enzyme, DCIP absorbance 600 nm; higher = more signal, called active from +8 up or from −8 down.
Experiment [5] in a line: inhibition of PAO1 biofilm formation – strain PAO1, LB-PBS medium, absorbance 600 nm, primary screen (AID 1176). The conditions noted are these: P. aeruginosa PAO1 growth/biofilm, A600, 12 h; higher = more signal.
Experiment [6] is described as follows: growth modulation of vineyard yeast isolate – strain RM11-1a, OD600, basal, 24 h, primary screen (AID 1177).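 Also: cultures grown under basal conditions with no added stressor.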 The conditions noted are these: S. cerevisiae RM11-1a growth, OD600, 24 h; higher = more signal, called active from +8 up or from −8 down.
The nature of experiment [7]: growth of efflux-deficient E. coli DRC39 – strain DRC39, OD650, 24 h, E. coli filamentation inducers, primary screen (AID 1178).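 Also: growth measured as culture turbidity by optical density at 650 nm.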 The conditions noted are these: E. coli DRC39 acrAB, higher = more signal, called active from +8 up or from −8 down.
Experiment [8] in a line: growth of efflux-deficient E. coli DRC39 – strain DRC39, OD650, 48 h, E. coli filamentation inducers, primary screen (AID 1179).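 Also: screen aims at cell division blockers that make cells filament.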 As to conditions: E. coli DRC39 delta-acrAB growth, higher = more signal, called active from +8 up or from −8 down.
Experiment [9] is described as follows: viability profiling in RPMI8226 myeloma cells – cell-based, resazurin fluorescence, basal, 24 h, PK04 Diversity Set, profiling panel (AID 1180).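 Also: RPMI8826 multiple myeloma cell line at 5000 cells per well.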 As to conditions: higher = more signal.
For experiment [10], the target named is E3 ubiquitin-protein ligase XIAP (Homo sapiens) (UniProt P98170). Briefly: small molecules binding XIAP protein – biophysical, small-molecule microarray, fluorescence 635 nm, primary screen (AID 1181).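 Also: score merges 667 nm emission and signal to noise over triplicate slides.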 As to conditions: higher = more signal.
E3 ubiquitin-protein ligase XIAP (Homo sapiens), sequence (P98170 whole entry, looked up, the tested form may be a part): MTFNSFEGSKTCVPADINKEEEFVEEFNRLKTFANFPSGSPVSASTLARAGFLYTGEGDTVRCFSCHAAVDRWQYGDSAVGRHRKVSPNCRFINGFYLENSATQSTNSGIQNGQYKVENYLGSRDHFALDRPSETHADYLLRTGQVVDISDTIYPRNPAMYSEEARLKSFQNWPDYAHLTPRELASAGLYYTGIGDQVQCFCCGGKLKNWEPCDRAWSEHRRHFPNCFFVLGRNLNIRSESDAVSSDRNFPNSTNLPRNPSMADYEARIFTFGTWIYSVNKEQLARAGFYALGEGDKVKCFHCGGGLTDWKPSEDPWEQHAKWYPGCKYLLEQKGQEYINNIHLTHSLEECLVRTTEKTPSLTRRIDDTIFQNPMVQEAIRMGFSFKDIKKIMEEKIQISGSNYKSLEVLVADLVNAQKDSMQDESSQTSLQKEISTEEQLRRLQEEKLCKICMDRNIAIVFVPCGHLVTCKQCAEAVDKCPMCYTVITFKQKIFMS
The subject of experiment [11] is XIP peptide (Xip251-270) binding. Briefly: XIP fragment 251-270 binding compounds – biochemical, small-molecule microarray, fluorescence 635/667 nm, 0.1 µg/mL protein, primary screen (AID 1182). As to conditions: fluorescent protein binding, 635 nm, higher = more signal, called active from +8 up or from −8 down.
Experiment [12] deals with XIP peptide (Xip251-270). Briefly: compounds binding XIP fragment 251-270 – biochemical, small-molecule microarray, fluorescence 635/667 nm, 0.5 µg/mL protein, primary screen (AID 1183). As to conditions: fluorescence 635 nm, higher = more signal.
Experiment [13] is described as follows: blood-stage malaria parasite viability loss – strain 3D7, DAPI fluorescence, 100 nL, primary screen (AID 1184).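 Also: parasites grown inside human red blood cells in medium with human serum.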 The conditions noted are these: P. falciparum 3D7 growth, 3 d, higher = more signal.
Experiment [14] deals with Homeobox protein Hox-A13 (Mus musculus) (UniProt Q62424). Briefly: disruptors of Hoxa13 oligonucleotide interaction – biochemical, fluorescence polarization, labeled oligonucleotide, primary screen (AID 1185). As to conditions: Hoxa13:DNA binding, 15 min, higher = more signal, called active from +8 up or from −8 down.
Homeobox protein Hox-A13 (Mus musculus), sequence (Q62424 whole entry, looked up): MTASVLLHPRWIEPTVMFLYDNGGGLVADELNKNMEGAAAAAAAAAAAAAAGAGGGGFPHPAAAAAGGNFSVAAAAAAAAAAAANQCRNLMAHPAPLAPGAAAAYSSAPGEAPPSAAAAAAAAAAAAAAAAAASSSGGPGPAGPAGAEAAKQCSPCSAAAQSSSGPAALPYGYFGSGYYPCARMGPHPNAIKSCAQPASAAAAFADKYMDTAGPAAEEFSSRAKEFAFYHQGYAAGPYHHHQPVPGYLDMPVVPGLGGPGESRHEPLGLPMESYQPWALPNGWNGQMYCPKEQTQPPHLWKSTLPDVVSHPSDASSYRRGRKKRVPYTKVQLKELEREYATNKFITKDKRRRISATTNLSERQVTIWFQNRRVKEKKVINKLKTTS
A short description of experiment [15]: blockers of DNA damage checkpoint Chk1 activation – imaging, HeLa, hydroxyurea, phospho-Chk1 antibody, percent positive cells, primary screen (AID 1186). As to conditions: hydroxyurea-induced phospho-Chk1 immunofluorescence imaging, higher = more signal.
Experiment [16] in a line: blockers of DNA damage checkpoint Chk1 activation – imaging, HeLa, hydroxyurea, phospho-Chk1 nuclear intensity, primary screen (AID 1187). As to conditions: hydroxyurea-induced phospho-Chk1 immunofluorescence imaging, higher = more signal.

Dihydroorotate dehydrogenase (quinone), mitochondrial (Plasmodium falciparum (isolate 3D7)), sequence (Q08210 whole entry, looked up): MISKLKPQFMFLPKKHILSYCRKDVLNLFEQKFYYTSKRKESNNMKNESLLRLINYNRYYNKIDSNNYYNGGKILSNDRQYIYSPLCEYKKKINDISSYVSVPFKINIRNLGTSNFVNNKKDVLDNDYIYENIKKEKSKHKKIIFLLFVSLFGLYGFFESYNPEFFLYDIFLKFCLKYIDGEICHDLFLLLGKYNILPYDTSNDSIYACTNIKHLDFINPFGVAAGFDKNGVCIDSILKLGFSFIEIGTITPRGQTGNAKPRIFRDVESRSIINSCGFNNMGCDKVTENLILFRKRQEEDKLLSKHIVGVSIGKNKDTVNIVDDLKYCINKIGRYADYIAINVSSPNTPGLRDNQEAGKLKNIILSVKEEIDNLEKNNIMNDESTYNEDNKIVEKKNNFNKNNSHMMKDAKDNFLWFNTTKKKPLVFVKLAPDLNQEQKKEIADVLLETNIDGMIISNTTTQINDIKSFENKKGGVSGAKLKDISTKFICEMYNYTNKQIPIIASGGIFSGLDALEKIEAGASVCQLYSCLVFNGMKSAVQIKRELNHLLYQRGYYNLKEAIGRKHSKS

Turning to `COC(=O)C(CC#Cc1ccc2c(c1)[C@]1(C(=O)N2)[C@H](c2ccc(O)cc2)N2[C@H](c3ccccc3)[C@H](c3ccccc3)OC(=O)[C@H]2[C@@H]1C(=O)N1CCN(c2ncccn2)CC1)C(=O)OC`, the z-score in experiment [1] was -0.0862; in experiment [2] it was 0.238 (inactive); in [3] it was -1.02 (inactive); in [5], 0.847 (inactive); in experiment [6], 0.849 (inactive); in experiment [7] it was 0.551 (inactive). For the same compound, the z-score in experiment [8] is 0.769 (inactive); in experiment [9], -3.92; in [13] it was -2.26; in experiment [14], -1.65 (inactive); in [15], -0.231 (inactive); in [16] it was -0.514 (inactive). In addition, the composite z-score is 0.0817 (inactive) in experiment [4], -0.0668 in experiment [10], 0.655 (inactive) in experiment [11] and 0.826 in experiment [12].

As for `C=CC[C@]12N=C(c3ccc(OCCCO)cc3)O[C@H]1c1ccccc1N(CCS(=O)(=O)c1ccccc1)C2=O`, the z-score in experiment [1] was 1.49; in [2], -0.298 (inactive); in experiment [3] it was -1.58 (inactive); in experiment [5] it was -0.0988 (inactive); in experiment [6], 1.05 (inactive); in [7] it was 0.611 (inactive). For the same compound, the z-score in [8] was -0.0546 (inactive); in experiment [9] it was -0.585; in experiment [13] it was -1.57; in experiment [14], -2.59 (inactive); in [15] it was -0.382 (inactive); in [16] it was -0.315 (inactive). Besides, the composite z-score is 0.0191 (inactive) in experiment [4], -0.271 in experiment [10], 3.59 (inactive) in [11] and 0.708 in experiment [12].

On to `COC(=O)[C@@]1(Cc2ccc(OC)cc2)[C@H]2c3cc(C(=O)N4CCCC4)n(CCCNc4ncc(C(F)(F)F)cc4Cl)c3C[C@H]2CN1C(=O)c1ccccc1`, for which the z-score in [1] was 0.808; in experiment [2], 1.01 (inactive); in experiment [3], -1.12 (inactive); in experiment [5], -0.0982 (inactive); in experiment [6], 0.398 (inactive); in experiment [7] it was -0.0379 (inactive). The z-score was -0.816 (inactive) in experiment [8]; -2.67 in experiment [9]; -1.41 in experiment [13]; -4.1 (inactive) in experiment [14]; 0.259 (inactive) in experiment [15]; -0.101 (inactive) in [16]. In addition, the composite z-score in experiment [4] was -0.199 (inactive); in experiment [10] it was 0.0986; in experiment [11], -0.546 (inactive); in experiment [12] it was 0.736.

Turning to `Cc1ccc(S[C@]2(C(=O)O)CC(=O)N(C(C)C)[C@@H]2c2ccc(CO)cc2)cc1`, the z-score in experiment [1] is 0.0469; in [2], -1.45 (inactive); in [3], 0.359 (inactive); in experiment [5], 1.02 (inactive); in experiment [6], -1.33 (inactive); in experiment [7], 1.44 (inactive). The z-score is 1.93 (inactive) in experiment [8]; 0.376 in experiment [9]; 0.252 in [13]; -0.292 (inactive) in experiment [14]; -0.696 (inactive) in experiment [15]; -0.558 (inactive) in [16]. For the same compound, the composite z-score in experiment [4] is -0.896 (inactive); in experiment [10] it was -0.0962; in experiment [11] it was 0.402 (inactive); in [12], 0.216.

`C=CCNC(=O)[C@@H]1[C@H]2C(=O)O[C@H](c3ccccc3)[C@H](c3ccccc3)N2[C@H](c2ccc(OCCO)cc2)[C@@]12C(=O)N(C(=O)OCCOC)c1ccc(C#CCC(C(=O)OC)C(=O)OC)cc12`: the z-score is -0.185 in experiment [1]; 1.01 (inactive) in [2]; 0.351 (inactive) in [3]; 2.85 (inactive) in [5]; 1.61 (inactive) in [6]; 0.854 (inactive) in [7]. Besides, the z-score in [8] is -0.033 (inactive); in experiment [9], -1.24; in [13], -2.11; in experiment [14], -1.17 (inactive); in experiment [15], 0.053 (inactive); in experiment [16] it was 0.0115 (inactive). The composite z-score was -1.27 (inactive) in experiment [4], 0.284 in experiment [10], 1.33 (inactive) in [11] and 0.743 in experiment [12].

Take `O=C1O[C@@H](c2ccccc2)[C@@H](c2ccccc2)N2[C@@H](c3ccccc3OCCO)[C@]3(C(=O)Nc4ccc(C#CC5(O)CCCCCC5)cc43)[C@@H](C(=O)N3CCN(c4ncccn4)CC3)[C@H]12`: the z-score in [1] is 0.0783; in [2], 1.62 (inactive); in experiment [3], -1.18 (inactive); in experiment [5] it was 1.94 (inactive); in [6], 4.01 (inactive); in experiment [7], -0.418 (inactive). Also, the z-score in experiment [8] is 0.247 (inactive); in [9] it was -0.737; in experiment [13], -2.17; in experiment [14], -1.01 (inactive); in experiment [15], -0.0019 (inactive); in [16], 0.451 (inactive). The composite z-score is 0.937 (inactive) in experiment [4], 0.372 in experiment [10], -0.0661 (inactive) in experiment [11] and 0.661 in experiment [12].

Take `COC(=O)[C@@]1(Cc2ccccc2)[C@H]2c3cc(C(=O)N4CCCC4)n(Cc4c(CO)[nH]cc(C)c4=O)c3C[C@H]2CN1C(=O)c1ccccc1`: the z-score in [1] was -0.789; in experiment [2], 1.01 (inactive); in [3], -0.74 (inactive); in experiment [5] it was 0.287 (inactive); in experiment [6] it was 0.624 (inactive); in [7], -0.384 (inactive). Moreover, the z-score in experiment [8] is 0.156 (inactive); in experiment [9], -0.467; in [13], -1.46; in experiment [14], -5.81 (inactive); in [15] it was 0.754 (inactive); in experiment [16] it was 0.672 (inactive). Moreover, the composite z-score was 0.255 (inactive) in [4], 0.406 in [10], -0.528 (inactive) in [11] and 0.704 in experiment [12].

For the compound `CC[C@@H]1C=C(C(=O)O)[C@H](c2cccc3ccccc23)N1S(=O)(=O)c1ccc(C)cc1`, the z-score in experiment [1] was -0.359; in experiment [2], 0.518 (inactive); in experiment [3], -0.653 (inactive); in experiment [5], 0.546 (inactive); in [6], -0.43 (inactive); in [7], -0.624 (inactive). Moreover, the z-score in [8] was 0.225 (inactive); in experiment [9], -1; in experiment [13], -0.509; in experiment [14], -1.85 (inactive); in [15] it was -1.25 (inactive); in experiment [16], -1.44 (inactive). Further, the composite z-score in [4] was 0.859 (inactive); in experiment [10] it was -0.359; in experiment [11] it was 0.406 (inactive); in experiment [12], 0.437.

For the compound `Cc1c(NC(=O)/C(C#N)=C/c2cccc([N+](=O)[O-])c2)c(=O)n(-c2ccccc2)n1C`, the z-score in experiment [1] is 0.131; in experiment [2], -0.701 (inactive); in experiment [3], -1.34 (inactive); in experiment [5], 0.972 (inactive); in experiment [6], -2.91 (inactive); in [7] it was 1.48 (inactive). Moreover, the z-score was 0.837 (inactive) in experiment [8]; 0.246 in [9]; -0.413 in experiment [13]; -2.41 (inactive) in experiment [14]; -0.782 (inactive) in [15]; -1.15 (inactive) in [16]. Also, the composite z-score in experiment [4] is -2.58 (inactive); in experiment [10], 0.248; in experiment [11] it was 0.92 (inactive); in experiment [12], 0.695.
